For 104 molecules, INHIBITION results are on record in ChEMBL document CHEMBL4513216, “Probing the Open Global Health Chemical Diversity Library for Multistage-Active Starting Points for Next-Generation Antimalarials” (ACS Infect Dis, 2020).

Values joined by “and” are separate entries in the source; they are usually repeats but may differ in a detail not shown here. Identical values can stand only once. Hit rate of the full screen: of about 68,000 compounds, about 2,700 (4%) showed an effect of 50% or more. This is one part of a sample in which strong results are shown more often than they occur.

The test system of the assay is Plasmodium berghei. The experiment in a line: Screen against P. berghei liver stage (PbLuc), transformed with Luciferase, at 2uM. The assay is classed as functional, HepG2. The note with it: tested at 2 uM.

For `CCCn1cc(-c2cc(-c3c[nH]cn3)c(C#N)c(N)n2)c(C)n1`, the INHIBITION is recorded as 38.15%.
Same read-out and setting: then `CC(C)COCC1CN(Cc2ccoc2)Cc2ncn(C)c21` (centres undefined), with -13.32%; and `Cc1nc(C)n(CC2CCCCN2CCCS(C)(=O)=O)n1` (centres undefined), with -12.84%.
Same read-out and setting: in the case of `O=C1CC(N(C(=O)c2ccc(F)c(F)c2)C2CC2)C(=O)N1` (centres undefined) it was -20.51%; in that of `Cc1cccc(NC(=O)CNC(=O)c2ccccc2F)c1`, 53.99%; in that of `Cn1nnc2c1CCN(CC1CC1)C2COCC1CC1` (centres undefined), -10.89%.
Same read-out and setting: then `Cn1cnc(S(=O)(=O)NCC2(O)CCc3ccccc32)c1` (centres undefined), with 30.34%; and `CCn1cnnc1CNC(=O)c1cc(Cl)ccc1O`, with 2.1%.
`Cc1csc(CNc2cnn(CC(C)C)c2)n1`: the INHIBITION worked out at 3.58%.
Same read-out and setting: in the case of `OCCc1ccccc1-n1ccnc1-c1cn(C2CCNCC2)nn1` it was 5.78%.
The same measure, in the same setting: in the case of `CCn1cc(NC(=O)NCC(O)c2ccccc2)cn1` (centres undefined) it was 20.28%.
Same read-out and setting: then `O=C(Nc1ncn(CC(=O)N2CCCCCC2)n1)C1CCCO1` (centres undefined), with 53.03%.
In the case of `CC(C)c1nc(CN2CCCC(Cn3cncn3)C2)cs1` (centres undefined), the INHIBITION was determined as 5.52%.
Still for that read-out and setting: then `Cc1nnc(SC2CCN(c3sccc3C#N)C2=O)s1` (centres undefined), with 57.91%; and `CC(NCc1cn(CCC(N)=O)c2ccccc12)c1nncn1C` (centres undefined), with -81.84%; and `COCc1nc2nc(O)c3c(n2n1)NC(=O)CC3c1ccc(SC)cc1` (centres undefined), with -19.97%.
`COc1ncccc1NC(=O)N1CCC(c2ccc(O)cc2)CC1`: the INHIBITION is -14.28%.
Still for that read-out and setting: then `O=C1COC2(CCN(Cc3cccs3)CC2)CN1c1ccsc1`, with 55.7%; and `Cc1ncsc1CN1C[C@@H]2CCCO[C@@H]2[C@H](N(C)C(C)C)C1`, with -10.13%.
Still for that read-out and setting: then `CNC(=O)C1CCC(NC(=O)c2cc(C3CC3)n(C(C)(C)C)n2)CC1` (centres undefined), with 37%; and `CCn1nccc1CNc1nc(N)nc2c1nc(C)n2C`, with 14.79%; and `Cc1nc2c(c(NCC(c3cccnc3)N3CCOCC3)n1)CCNC2` (centres undefined), with -10.09%.
Same read-out and setting: then `Cc1cccc(CN2CCC3(CCCN(C(=O)N(C)C)C3)C2=O)n1` (centres undefined), with 51.81%; and `CCN1CC(COC(=O)c2ccc(N(C)C)cc2F)CC1=O` (centres undefined), with -3.43%.
For `O=C(O)CC(CC(=O)N(Cc1ccsc1)C1CC1)c1cccs1` (centres undefined), the INHIBITION is 1.06%.
Same read-out and setting: in the case of `Cc1nn(C)c(N2CCOCC2)c1CNC(C)c1ccco1` (centres undefined) it was -39.37%; in that of `CN(C)Cc1ccccc1CN(C)C(=O)c1ccoc1`, 16.49%; in that of `Cn1cc(CN(C/C=C/c2ccccc2)C2CC2)cn1`, -17.37%.
On the same count and under the same terms, in the case of `Cc1nc(CN(C)c2nccc(N(C)C)n2)cs1` it was -13.89%.
Take `O=C(c1ccc2ccccc2c1)C1CCCN(C(=O)Cn2cnnn2)C1` (centres undefined): the INHIBITION came out at 56.38%.
Still for that read-out and setting: in the case of `CCn1c(C)cc(C(=O)N2CCC(Nc3ccc(C)nn3)CC2)c1C` it was 13.88%; in that of `CCOCC(O)CN1CCN(C(=O)Cc2ccc3c(c2)CCC3)CC1` (centres undefined), 24.88%; in that of `CCCc1noc(CCC(=O)Nc2cc(C(F)(F)F)c[nH]c2=O)n1`, 43.44%.
The same measure, in the same setting: then `Cn1cc(CC(=O)N2CCCC(n3cncn3)C2)cn1` (centres undefined), with 38.76%; and `CC(C)C(=O)N1CC[C@H]2N(C)CC[C@@]2(C(=O)Nc2ccccc2)CC1`, with 17.69%; and `CNC(=O)c1noc(CN2CC[C@](C)(O)[C@H](C)C2)n1`, with -44.85%.
Still for that read-out and setting: then `O=C1CCC2(CCCN(C(=O)c3ccccn3)CC2)N1` (centres undefined), with 28.2%; and `Cc1ccc(O)c(C(=O)N2CCOCC2c2c(C)nn(C)c2C)c1` (centres undefined), with 60.71%.
For `Cc1ccc(C(CNCc2c[nH]nc2C)N(C)C)cc1` (centres undefined), the INHIBITION is 30.23%.
Still for that read-out and setting: in the case of `O=C(N1CCCC1)N1C[C@@H]2CCNC[C@@H]21` it was 32.05%; in that of `CCN(Cc1ccccc1)c1ncnc2c(C)nn(CC)c12`, -4.77%; in that of `Cc1cc(CNc2ccc3nc(C4CC4)sc3c2)no1`, 53.63%.
The same measure, in the same setting: then `Cc1cccc(-n2nnnc2C(C)(C)Nc2ccccc2C)c1`, with -20.72%.
For `CS(=O)(=O)CCC(=O)Nc1cc(F)ccc1OCC1CCCO1` (centres undefined), the INHIBITION was 6.31%.
On the same count and under the same terms, in the case of `CCS(=O)(=O)N1Cc2c(Cn3ccnc3)nn(C(C)C)c2C1` it was 3.72%.
Still for that read-out and setting: then `Cc1cnc2c(S(=O)(=O)NCC3CCN(C4CC4)C3)cccc2c1` (centres undefined), with 51.21%; and `CCc1cnc(CN(C)C2CCN(Cc3nnc(C4CC4)n3C)C2)o1` (centres undefined), with -11.16%; and `CC(C)c1nc2c(n1C)CCN(CC(=O)Nc1ccncc1)C2`, with -14.17%.
Same read-out and setting: in the case of `O=C(C1CCN(c2cccnn2)C1)N1CCOCC1` (centres undefined) it was 42.48%.
Consider `Cc1ccc(CN2CCOCC2)cc1NC(=O)c1ccsc1`, for which the INHIBITION came to 34.25%.
Still for that read-out and setting: in the case of `CCc1ccc(S(=O)(=O)N2Cc3c(CN(C)C)nn(C)c3C2)cc1` it was 48.09%; in that of `CCS(=O)(=O)CCN1CCN(C2CCC(C(C)C)CC2)CC1` (centres undefined), 20.83%.
Consider `CN(CCc1ccncc1)CCc1nccs1`, for which the INHIBITION was determined as 78.24%.
For the molecule `Cc1nn(C)cc1S(=O)(=O)N[C@@H]1CCC[C@@H](n2ccnc2)[C@@H]1O`, the INHIBITION is listed as 45.48%.
Consider `O=C1CO[C@@H]2CN(Cc3ccncc3)C[C@H]2N1Cc1ccncc1`, for which the INHIBITION was 31.76%.
Same read-out and setting: then `N#Cc1ccccc1CN1C[C@H]2CC[C@@H](C1)N(Cc1cscn1)C2=O`, with -66.52%; and `COc1ccccc1Oc1ncccc1CNC(=O)[C@H](N)CC(C)(C)C`, with 62.39%; and `O=C1CCC2(CCN(Cc3cscn3)CC2)CN1CC1CCCO1` (centres undefined), with 40.47%.
The same measure, in the same setting: then `O=C(Cc1ccc(F)cc1)N1CCn2cc(Cn3cccn3)nc2C1`, with -6.3%; and `CCc1nc(CN2CCCN(C(=O)C3CCOCC3)CC2)cs1`, with -17.37%; and `COc1cc(C(C)=O)ccc1OC12CCCN(CC1)C2` (centres undefined), with -18.6%.
For the molecule `CN1CCC2(CC1)CN(C(=O)c1ccncc1)Cc1ccccc12`, the INHIBITION stood at 56.25%.
Same read-out and setting: in the case of `O=C(c1ccco1)N1CCC2(CCCN(c3ncccn3)C2)C1` (centres undefined) it was -18.02%.
On the same count and under the same terms, then `CCOCCC(=O)Nc1cccc(Oc2ccccn2)c1`, with 3.59%; and `CNS(=O)(=O)c1cccc(CNC(=O)c2cnn(C)c2C)c1`, with -2.2%.
Same read-out and setting: then `CCn1c(C)nnc1CN(C)C1CCN(Cc2sc(C)nc2C)C1` (centres undefined), with 65.3%.
With `CCCN1CCCC2(CCN(S(=O)(=O)N3CCC(OC)CC3)C2)C1=O` (centres undefined), the INHIBITION was -46.38%.
Same read-out and setting: in the case of `Cc1ccc(C)c(OCc2cc(C(=O)N(C)CC(O)CO)no2)c1` (centres undefined) it was -10.86%; in that of `CNC(=O)c1ccc(S(=O)(=O)NCCc2ccccn2)cc1`, 24.15%; in that of `CNC(=O)CCNC(=O)c1ccccc1N1CCOCC1`, -23.9%.
Same read-out and setting: then `Cc1ncc(CN(C)C(=O)Nc2cccc(N3CCNC3=O)c2)s1`, with -82.26%.
As to `C[C@H](c1ccc(F)cc1)n1c(C2CCN(C)CC2)n[nH]c1=O`, the INHIBITION is recorded as 72.05%.
The same measure, in the same setting: in the case of `COc1ccc(Cl)cc1S(=O)(=O)N(C)CC(=O)Nc1cccnc1` it was -66.51%; in that of `Cc1noc(-c2ccc(N3CCCC(C(N)=O)C3)nc2)n1` (centres undefined), 22.86%.
The same measure, in the same setting: then `CN(CCCNS(=O)(=O)N1CCC2(CC1)OCCO2)c1ccccc1`, with 0.12%; and `C[C@]1(O)CCN(Cc2ncccc2F)C[C@@H]1Oc1ccccc1`, with 51.99%.
Still for that read-out and setting: then `CC(C)(C)c1nnc(CN2CCCC(Cn3cncn3)C2)o1` (centres undefined), with 15.31%.
With `Cc1n[nH]c(C2CN(C(=O)CCc3cscn3)CCO2)n1` (centres undefined), the INHIBITION is on record as -4.43%.
Same read-out and setting: in the case of `Cn1ccnc(Sc2ccccc2)c1=O` it was 50.53%.
With `NC(=O)CCn1cc(CNCCCc2ccncc2)c2ccccc21`, the INHIBITION is reported as 3.49%.
Consider `Cn1cc(C2COC3(CCN(C(=O)Cn4cccn4)CC3)C2)cn1` (centres undefined), for which the INHIBITION is 12.36%.
Regarding `CC(Cn1cncn1)NC(=O)NCC(C)(C)c1ccc(F)cc1` (centres undefined), the INHIBITION is 38.1%.
The same measure, in the same setting: in the case of `CCN1CCN(S(=O)(=O)c2cc(C)c(Cl)cc2Cl)CC1` it was 26.09%; in that of `Cc1cc(C)n(C2CCN(Cc3c(-c4cc(C)on4)nn(C)c3Cl)C2)n1` (centres undefined), -11.77%.
The same measure, in the same setting: then `CCOCc1nnc(NCc2cccc(C)c2)o1`, with 55.39%.
`COC(=O)CC(c1ccc(OC)c(OC)c1OC)c1c(O)n[nH]c1C` (centres undefined): the INHIBITION is recorded as -8.07%.
For the molecule `CCc1c(C)nn2c(O)cc(C3CCN(C(=O)c4ccccn4)C3)nc12` (centres undefined), the INHIBITION (2 µM) was -16.2% and -18.64%.
For `O=C(Nc1cccc(Cl)c1)c1nn(C2CCS(=O)(=O)C2)c2c1CCCC2` (centres undefined), the INHIBITION is recorded as 21.33%.
The same measure, in the same setting: in the case of `Cn1ccnc1C(O)c1ccccc1N1CCN(Cc2ccsc2)CC1` (centres undefined) it was -16.2%.
Still for that read-out and setting: then `C=C(C)COc1cccc(CN(C)C(C)c2ccncn2)c1` (centres undefined), with 53.17%; and `CC(NC(=O)Nc1ccc(F)c(F)c1)c1nc[nH]n1` (centres undefined), with -5.51%.
The same measure, in the same setting: then `Cc1cccc(OCCCNC(=O)NC(C)c2nncn2C)c1` (centres undefined), with -7.01%; and `CCc1nc2ccccc2c(=O)n1CC1(O)CCN(C(=O)COC)CC1`, with 56.99%; and `N#CCCN(C(=O)CCc1cccnc1)c1ccc2c(c1)OCCO2`, with 33.26%.
Consider `Cc1nc(C(C)C)sc1C(=O)N(C)Cc1cnn(C)c1`, for which the INHIBITION is recorded as -35.11%.
Still for that read-out and setting: in the case of `Cc1cc(NC(=O)CN(C)CC2CCCN2c2cccnn2)n(C)n1` (centres undefined) it was 51.03%; in that of `CN(C)C(=O)NC1COC2(CCN(Cc3ccc(N(C)C)cc3)CC2)C1` (centres undefined), 53.98%.
The same measure, in the same setting: then `CCOc1ccc(S(=O)(=O)N(C)Cc2cnn(CC)c2)cc1`, with -44.7%.
With `Cc1ccc(-n2nnc(C(=O)O)c2C)c(C)c1`, the INHIBITION was -2.64%.
Same read-out and setting: in the case of `CCNC(=O)[C@@H]1CCCN1C1(C(=O)NC)CCC1` it was 10.65%.
The same measure, in the same setting: then `CCCc1[nH]n(C)c(=N)c1-c1ccc2c(c1)OCO2`, with 5.92%; and `COc1ccc(CC(=O)N2CCN(Cc3ccco3)C[C@@H]2C)cc1`, with 19.69%.
For `CC(C)c1cc(C(=O)NC2CCN(CC(N)=O)CC2)nn1C(C)(C)C`, the INHIBITION stood at 0.79%.
The same measure, in the same setting: in the case of `O=C(NC1CCN(c2cc(-n3ccnc3)ncn2)CC1)c1ccncc1` it was 29.19%.
